According to PubChem BioAssay (NCI):
Compounds without any hit were thinned out: in the full panel of roughly 83,000, 20% have a hit.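 How to read the values: 0–100, growth inhibition (40 = 60% inhibited); 0, no net growth; -100 to 0, cell death (-40 = 40% of starting cells died; -100 = all dead).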 Unmarked numbers belong to inactive results. The source made the active and inactive calls. How the source made its calls: active means growth percent below 10; inactive means the rest.

What was measured:
Assay in all cases: NCI-60 one-dose screen, 48 h (100 = growth as untreated, 0 = no growth, -100 = all killed)
Conditions in all cases: 10 µM unless noted
NCI-H23 lung = test system: NCI-H23 lung
NCI-H226 lung = test system: NCI-H226 lung
NCI-H322M lung = test system: NCI-H322M lung
HOP-62 NSCLC = test system: HOP-62 NSCLC
NCI-H460 lung = test system: NCI-H460 lung
HOP-92 NSCLC = test system: HOP-92 NSCLC
NCI-H522 lung = test system: NCI-H522 lung
A549/ATCC NSCLC = test system: A549/ATCC NSCLC
786-0 renal = test system: 786-0 renal
COLO 205 colon = test system: COLO 205 colon

SMILES	growth (NCI-H23 lung)	growth (NCI-H226 lung)	growth (NCI-H322M lung)	growth (HOP-62 NSCLC)	growth (NCI-H460 lung)	growth (HOP-92 NSCLC)	growth (NCI-H522 lung)	growth (A549/ATCC NSCLC)	growth (786-0 renal)	growth (COLO 205 colon)
C/C(=C(/c1ccccc1)c1ccc(N2C(=O)c3cccc4c(N5CCN(C)CC5)ccc(c34)C2=O)cc1)c1ccccc1	59.7%	69.6%	99.9%	86.1%	83.3%	67.4%	81.5%	71.1%	87.6%	81.1%
N#Cc1c(-c2ccc(Cl)cc2)nc(NCCO)[nH]c1=O	94.3%	101%	94.4%	88.6%	114%	92.3%	95.9%	93.9%	101%	106%
CC1CN(C2CCCCC2)C(=S)N(c2ccccc2)C1=O (stereo not given)	100%	115%	107%	93.7%	107%	92.8%	116%	102%	92.2%	127%
C/C(=C\C(=O)c1ccc(Cl)cc1)c1ccc(Cl)cc1	83.9%	90.9%	84.9%	88.1%	100%	72.8%	87.8%	95.2%	108%	97.5%
CCOC(=O)c1cn2ncnc(Oc3ccc(NC(=O)NCCN4CCN(C)CC4)c(Cl)c3)c2c1C	67.8%	82.3%	93%	87.9%	99.4%	31.6%	66.6%	88.6%	81.8%	76.8%
c1ccc(Nc2cc(-c3cccnc3)[nH]n2)cc1	105%	94.1%	95.5%	84%	111%	94.4%	89.5%	93.3%	98.1%	106%
CCOC(=O)/C(C#N)=C\Nc1ccc2ncnc(Nc3ccc(Cl)cc3Cl)c2c1	99.5%	99.8%	75.6%	101%	84.8%	56.5%	95.8%	72.1%	82.6%	108%
Cc1c(C(=O)N[C@@H](Cc2ccccc2)C(=O)C(=O)NCc2ccc(F)cc2)[nH]c2ccccc2c1=O	101%	89%	98.8%	106%	56.9%	94.4%	91.4%	97.3%	102%	-42.1% (active)
C=C1C(=O)O[C@H]2[C@H]1CC/C(COC(=O)C(C)c1ccc(CC(C)C)cc1)=C\CC[C@@]1(C)O[C@@H]21 (stereo not given in full)	25.8%	83.6%	97.9%	84.7%	37.9%	-26.8% (active)	-63.8% (active)	75.1%	-93.4% (active)	-10.1% (active)
CCCCCCNC(=O)Oc1ccc(/C(=C(\C)c2ccc(Cl)cc2)c2ccc(OCCN3CCCCC3)cc2)cc1	48.5%	91.2%	84.9%	68.5%	23.8%	47.6%	69.1%	48.9%	23.7%	-35.8% (active)
Cc1ccc(C(=O)NN2C(=O)CSC2c2cccc([N+](=O)[O-])c2)cn1 (stereo not given)	93.2%	95.6%	104%	93%	108%	81.3%	109%	92.9%	106%	105%
O=c1[nH]c2c(ccc3cnccc32)c2c1CCC2	-64.6% (active)	-6.54% (active)	-11.7% (active)	-3.9% (active)	-4.19% (active)	-17.1% (active)	-33.6% (active)	14.9%	12.6%	-77.4% (active)
COc1ccc(C(=O)n2nc(-c3ccccc3)nc2N)cc1OC	93.9%	79.9%	89.1%	79.7%	98.3%	67%	85.4%	95.1%	96.1%	103%
CC1=C([Se]CC(OC(=O)[C@@H](CSSC(C)(C)C)NC(=O)OC(C)(C)C)C(=O)NC(C)(C)C)C(=O)c2ccccc2C1=O (stereo not given in full)	-63.7% (active)	-56.8% (active)	-73.6% (active)	-51% (active)	-52.1% (active)	-72.2% (active)	7.01% (active)	1.99% (active)	-93.8% (active)	-84.7% (active)
COc1ccc(-c2csc(NC(=O)N3CCN(c4cc5c(cc4F)c(=O)c(C(=O)O)cn5C4CC4)CC3)n2)cc1	-2.88% (active)	18.8%	7.07% (active)	20%	4.13% (active)	-25.6% (active)	-13.9% (active)	3.2% (active)	20.7%	9.52% (active)
Cc1cc(O)c(C2=NN(c3ccc(S(N)(=O)=O)cc3)C(c3ccccc3O)C2)cc1Cl (stereo not given)	-19.9% (active)	0.355% (active)	46.8%	-3.51% (active)	-47.9% (active)	5.49% (active)	-56.8% (active)	3.15% (active)	-55.7% (active)	-94.4% (active)
Cc1cc(O)c(C2=NN(c3ccc(S(N)(=O)=O)cc3)C(/C=C/c3ccccc3)C2)cc1Cl (stereo not given)	22.3%	33.7%	57.5%	17.6%	35.3%	29.6%	31.9%	46.6%	7.75% (active)	65.2%
Cc1[nH]c(C(=O)Nc2ccc(C(=O)NCCN)cc2OC(C)C)c(Cl)c1Cl	79.5%	93.5%	53.3%	59.9%	-55.2% (active)	29.7%	-6.73% (active)	47.3%	44%	-45.7% (active)
COc1ccc(-c2nc3sc(-c4ccccc4)cn3n2)cc1	72%	76.3%	85.8%	50.5%	34.9%	67.6%	29.6%	50.8%	88%	36.7%
Oc1ccc(-c2nc3ccc4[nH]ncc4c3c3c2CCCC3)c2cccnc12	-7.85% (active)	-2.05% (active)	11.3%	5.46% (active)	-21.7% (active)	-16.7% (active)	15%	-34% (active)	2.06% (active)	-11.6% (active)
O=[N+]([O-])c1ccc(Cl)c(-c2cc(CCCCO)on2)c1	101%	93.5%	96.3%	106%	109%	94.2%	93.8%	92.9%	98.6%	131%
Cc1ccc(C2CC(c3ccc(Nc4ccnc5cc(Cl)ccc45)cc3)=NN2C=O)cc1 (stereo not given)	60.3%	85.1%	87.8%	72.5%	69.8%	61.5%	50.1%	50.2%	64%	64.9%
CCCCC[C@H](O)C/C=C1/C(=O)C=C[C@@H]1C/C=C\CCCC(=O)OC	67.9%	70.4%	79.7%	34%	46.8%	108%	30.4%	72%	44%	62.8%
O=c1ccn(Cc2cn(-c3c4ccccc4nc4ccccc34)nn2)c(=O)[nH]1	94%	102%	99.2%	97.7%	96.5%	84.7%	-57.4% (active)	91.2%	90.9%	108%
O=C(N/N=C/c1ccc(Cl)cc1)c1ccc(C(F)(F)F)nc1Nc1cccc(C(F)(F)F)c1	-36.7% (active)	21.2%	8.21% (active)	43.5%	6.99% (active)	-0.43% (active)	8.57% (active)	19.5%	23.1%	-12.6% (active)
NCCCNc1nc2ccccc2c2c(=O)c3cc(C(F)(F)F)ccc3sc12	49.6%	86.8%	56.8%	52.7%	-69.7% (active)	32.6%	-3.15% (active)	-16.6% (active)	61.1%	-41.4% (active)
CCCCOc1nc2c(C)cccc2cc1-c1cc(-c2ccc(Cl)cc2)nc(-c2ccc(Cl)cc2)c1	110%	100%	97.1%	103%	103%	91.4%	97.4%	101%	102%	111%
